Screening results (PubChem BioAssay)
Compounds with a hit are over-represented: about 21% of the library has one in this group of screens.
Shiga toxin inh = A qHTS for Small Molecule Inhibitors of Shiga Toxin; Vero cells, Shiga toxin protein synthesis inhibition reporter; inhibition, % at 38.7 µM; 290,000 compounds, 9.2% hits; in the data active means inhibition mostly above about 28%, no sharp cut-off; inactive means mostly below about 43%; further: 0% is about no effect
Pf growth 48h = Primary qHTS for delayed death inhibitors of the malarial parasite plastid, 48 hour incubation. 310,000 compounds, 5.9% hits. Potency, µM (titrated, usually from 28.7 µM), without a hit: at the top dose activity change, negative = inhibition, hits mostly inhibitors. P. falciparum luciferase growth in erythrocytes, 48 h; further: potency means the concentration at half of the fitted maximal effect; on the % scale 0 is the no-effect control and ±100 the full control effect
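In quantitative HTS format, infected erythrocytes bearing luciferase-reporter parasites were treated for a single generation at 37 C. Luminescence after adding detection reagent served as the growth measure.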
Pf growth 96h = Primary qHTS for delayed death inhibitors of the malarial parasite plastid, 96 hour incubation. P. falciparum luciferase reporter growth, 96 h. Potency, µM (series often up to 28.7 µM), for inactives: top-dose activity change, negative = inhibition, hits mostly inhibitors. 320,000 compounds, 6.9% hits. AID 504834, 2011; further: potency means the concentration at half of the fitted maximal effect; on the % scale 0 is the no-effect control and ±100 the full control effect
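Cell-based qHTS: luciferase-tagged P. falciparum in erythrocytes (2% hematocrit, 0.05% parasitemia final) incubated with compounds for 96 hours, 37 C, 5% CO2; luciferase detection reagent then added and luminescence measured.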
Cycloheximide cs = Cycloheximide Counterscreen for Small Molecule Inhibitors of Shiga Toxin. cell reporter, cycloheximide protein synthesis inhibition counterscreen. max response, %. 300,000 compounds, 12% hits; in the data active means max response mostly above about 13%, no sharp cut-off; inactive means mostly below about 14%; further: read at 38.3 µM for the half of the compounds with a filed dose; 0% is about no effect
Active calls of the source: *; i = inactive; ? = inconclusive; . = not tested or not shown; [ ] = another dose, or the depositor's remark. Unless noted, the call rests on the fitted dose curve; in most records, active means well fitted inhibition curve with a large enough effect; inconclusive means small, poorly fitted or top-dose-only effect, or another doubt; inactive means no such curve, though single readings can be large or run the other way.

SMILES | Shiga toxin inh | Pf growth 48h | Pf growth 96h | Cycloheximide cs
COc1ccc(/C(C)=N/Nc2cccc(C(=O)O)c2)cc1OC | 187* | i | 193% | 104*
O=C(Nc1ccccc1)c1sc(Cl)nc1-c1ccccc1 | -5 | ? | -2% | -2
COc1cc(-c2ccccc2)nc(N)n1 | 77* | . | 3.3µM* | 87*
CCOc1ccc(NC(=O)c2ccccc2NC(=O)c2cccnc2)cc1 | -5 | -19% | ? | -2
COC(=O)c1c(C)[nH]c(C(=O)/C=C/c2ccc(C)cc2)c1C | 25 | ? | 191% | 1
O=[N+]([O-])c1ccc(N/N=C/c2cccc(O)c2)cc1 | 113* | 88% | ? | 53*
Cc1ccccc1CS(=O)(=O)c1nnc([C@H](Cc2ccccc2)NC(=O)OC(C)(C)C)o1 | 20 | . | ? | 40*
CCOC(=O)c1cc(C(=O)Nc2cccc(C)c2)nn1C | 155* | 138% | 346% | 40*
CCC(=O)Nc1c(C(=O)Nc2ccc3c(c2)OCCO3)oc2ccccc12 | 88* | 304% | i | 41
CCOc1ccc(OCC(O)CNC2CCN(Cc3ccccc3)CC2)cc1 (configuration not stated) | -32 | 2.6µM* | 2.3µM* | -1
Cc1ccc(C)c(OCc2cc(C(=O)N3CCNC(=O)C3)no2)c1 | 7 | -3% | 24% | 15
CC(C)Nc1ncnc2c1cnn2Cc1ccc(Cl)cc1 | 6 | -7% | ? | 1
CCOC(=O)COn1c(=O)c(-c2cc3ccccc3o2)[n+]([O-])c2ccccc21 | 172* | 160% | 146% | 72*
COc1ccc(NC(C)C(=O)Nc2ccc(C(C)(C)C)cc2)cc1Cl (configuration not stated) | 38 | ? | . | 20*
O=[N+]([O-])c1ccccc1NCCNS(=O)(=O)c1ccc(Cl)cc1 | -8 | 45% | ? | 3
O=C1/C(=C/c2ccc(O)c(O)c2)SC(=S)N1Nc1ccccc1 | 31 | ? | 147% | 11
Cc1ccc(CCNC(=O)c2cc3c(s2)-c2ccccc2OC3)cc1 | -5 | . | . | 9
O=C(Nc1cc(SCCO)cc([N+](=O)[O-])c1)c1ccco1 | 2 | 19% | 9% | -4
O=C(OCC(=O)N1CCc2ccccc2C1)c1cc(=O)[nH]c2ccccc12 | 59* | 8% | 10% | 33*
CCCNc1ncccc1C(N)=O | -9 | 28% | ? | -7
Cc1ccccc1NC(=O)c1cc(C(=O)c2cc(Cl)ccc2O)cn(-c2ccccc2C)c1=O | 46* | 0.47µM* | 0.74µM* | 39*
CCOc1ccccc1C(C(=O)NC1CCCC1)N(Cc1ccco1)C(=O)CNC(=O)c1ccco1 (configuration not stated) | 13 | 8.3µM* | ? | 12*
COc1cccc(NC(=O)C2(S(=O)(=O)c3ccc(Cl)cc3)CC2)c1 | -9 | -2% | 5% | 7
Cc1nc2ccc(NC(=O)Cc3ccc(Br)cc3)cc2s1 | -8 | -12% | 15% | 2
Cc1ccc(C2=NNC(c3ccc(Cl)cc3)=Nc3ccccc32)o1 | 16 | 10µM* | 10µM* | 7
SMILES | Shiga toxin inh | Pf growth 48h | Pf growth 96h | Cycloheximide cs
NC(=O)NC(=O)CC1S/C(=N/N=C/c2ccccc2)NC1=O (configuration not stated) | -4 | -34%[1.15 µM] | ? | -7
COc1ccc(C2CC(=O)C3=C(C2)NC(C)=C(C#N)C3c2ccc(N(C)C)cc2)cc1 (configuration not stated) | -8 | 6.6µM* | 10% | 18
Cc1ccccc1S(=O)(=O)N1CCN(C)CC1 | -4 | 4% | ? | -2
O=C(/C=C/c1ccc(S(=O)(=O)NCc2ccco2)cc1)NCc1ccccc1Cl | 20* | ? | ? | 31*
CCOC(=O)N1CCC(n2c(SCC(=O)NCc3ccco3)nc3ccsc3c2=O)CC1 | 9 | 13µM* | ? | 0
CCOC(=O)C(=O)N1CCN(c2cc3c(cc2[N+](=O)[O-])n(C)c(=O)n3C)CC1 | 1 | 14% | 99% | -2
COc1ccc2cc(C(C)C(=O)Nc3cccc(S(=O)(=O)N(C)C)c3)ccc2c1 (configuration not stated) | -3 | ? | ? | -1
Cc1[nH]n(-c2ccccc2)c(=O)c1C=NCC1CCCO1 (configuration not stated) | 49* | 21% | -8% | 23*
O=S(=O)(N/N=C/c1ccc2c(c1)OCCO2)c1ccccc1 | 60 | 0% | 45% | 20*
O=C(O)c1cc(/C=N\O)ccc1OCc1ccccc1 | 23 | 46% | . | 3
CCCNC(=O)NC1CCCc2ccccc21 (configuration not stated) | -17 | 15% | -5% | -6
Cc1nc(Sc2nnnn2-c2ccccc2)c(C#N)c(C)c1C | -4 | . | ? | -4
CCCSc1nnc(Sc2nnnn2-c2ccccc2)s1 | 23 | 13µM* | . | 24
Cc1ccc(C(=O)c2cc([N+](=O)[O-])ccc2N2CC(C)OC(C)C2)cc1 (configuration not stated) | -14 | 9.3µM* | ? | -8
CCOC(=O)CSc1nc2ccccc2c(=O)[nH]1 | -5 | 20% | 12% | -1
COc1ccc(-c2csc3nc[nH]c(=O)c23)cc1OC | 24 | -19% | -4% | -8
COc1cc(O)c(C(CCN2CCN(c3ccccc3)CC2)c2ccc3c(c2)OCO3)c(OC)c1 (configuration not stated) | 4 | 0.83µM* | 0.33µM* | 1
COc1cc2c(cc1OC)CN(c1ccc([N+](=O)[O-])cc1C#N)CC2 | -11 | -7% | 15µM* | 9
Cc1c(C(=O)Nc2ccc(S(=O)(=O)Nc3ncccn3)cc2)oc2ccc(F)cc12 | 17 | -13% | 0% | 10
O=C(NC1CCCC1)C1CCN(C(=O)c2ccc(Cl)cc2Cl)CC1 | -10 | -2% | 18% | -7
CCOC(=O)c1ccc(NC(=S)N2CCN(C(=O)C3CCCO3)CC2)cc1 (configuration not stated) | 0 | -11% | -4% | 8
Cc1ccc(Nc2nnc(SCC(=O)c3ccc(O)cc3O)s2)cc1 | 16 | ? | 2.1µM* | 16
Cc1nonc1C(=O)N/N=C/c1ccc([N+](=O)[O-])o1 | 88* | ? | ? | 46*
CN1/C(=C\C=[N+](C)c2ccccc2)C(C)(C)c2ccccc21 | -13 | 0.41µM* | 2.1µM* | 1
CC(C(=O)NCc1ccco1)n1cc([N+](=O)[O-])cn1 (configuration not stated) | 15 | 13% | 24% | 1
SMILES | Shiga toxin inh | Pf growth 48h | Pf growth 96h | Cycloheximide cs
CCC1CCc2sc(C(=O)NCc3ccccn3)cc2C1 (configuration not stated) | 61* | -16% | ? | 37*
COc1ccc2c(c1)c(C(=O)O)c(C)n2CCc1ccc(OC)c(OC)c1 | . | ? | 6% | 2
CN1CCN(C(=O)c2ccccc2NS(=O)(=O)c2ccc(F)cc2)CC1 | . | 13% | 31% | .
O=C1C2CC(O)CN2C(=O)N1c1ccccc1 (configuration not stated) | -12 | 4% | -5% | -2
Cc1cccc(NC(=O)COc2ccccc2)c1 | 129* | 45% | 6% | 33*
COc1ccc(-n2c(-c3ccc(Cl)cc3)c[n+]3c2CCc2ccccc2-3)cc1 | 12 | 1.9µM* | ? | -1
